Results from PubChem BioAssay AID652154 (Broad Institute, 2013).
Hit rate of the full screen: of about 360,000 compounds, about 4,200 (1.2%) were called active. For the sample, actives were picked, then their nearest neighbours and some compounds at random. Unmarked numbers belong to inactive results.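 The calls were made as follows: active = mean replicate inhibition at least 60% with every replicate also reaching 60%; inconclusive = only one of the two criteria is met; inactive = mean below 60% and not all replicates reaching 60%.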

Test: PAX8 transcriptional activity inhibition in RMG-I – RMG-I cells, luciferase, single concentration, primary screen (AID 652154);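 also: luciferase light reporting Pax8 driven TPO promoter activity; plate controls were median of neutral control wells for no effect and mitoxantrone controls for full effect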
Settings: RMG-I TPO-luciferase reporter, SteadyGlo, 24 h; at 12.6 µM; hits give high values

SMILES | inhibition
C/C=C/c1ccc2c(c1)O[C@@H](CN(C)CC1CCOCC1)[C@@H](C)CN([C@H](C)CO)S2(=O)=O | -8.71%
O=S(=O)(NCc1ccccn1)c1ccc(Br)s1 | -3.1%
Cc1ccccc1S(=O)(=O)NCC[C@@H]1CC[C@H](NC(=O)C2CCC2)[C@@H](CO)O1 | 6.58%
C[C@H](CO)N1C[C@H](C)[C@H](CN(C)C)Oc2c(NS(=O)(=O)c3ccc(Cl)cc3)cccc2C1=O | -6.01%
COc1cc2ccccc2cc1C(=O)Nc1ccccc1C | -95.1%
O=C(NCc1nnnn1-c1ccc(Cl)cc1)c1ccc([N+](=O)[O-])o1 | 77.5% (active)
O=C(C[C@H]1C[C@@H]2c3cc(NC(=O)c4cccnc4)ccc3O[C@@H]2[C@H](CO)O1)NCc1ccccn1 | -7.94%
O=C(c1ccc(F)cc1)N1CC(=O)N2[C@H](C1)[C@@H](c1ccc(C#CC3CC3)cc1)[C@@H]2CO | 27.2%
COc1ccc(C(=NN)c2ccc(OC)cc2)cc1 | -68%
CN(C)C(=O)c1ccc(-c2ccc([C@H]3[C@H](CO)N4C(=O)CN(C(=O)C5CCCC5)C[C@@H]34)cc2)cc1 | -16.1%
O=C(C[C@@H]1CC[C@H]2[C@@H](COC[C@@H](O)CN2Cc2nccs2)O1)NCc1ccc(-c2ccccc2)cc1 | 23%
CC(C)NC(=O)N1C[C@@H]2[C@H](c3ccccc31)[C@H](CO)N2C(=O)c1ccccn1 | -13.7%
C[C@@H]1CCCCO[C@@H](CN(C)Cc2ccncc2)[C@@H](C)CN([C@@H](C)CO)C(=O)c2cc(NC(=O)Nc3ccc(F)cc3)ccc2O1 | -6.16%
O=C(c1cccc(F)c1)N1CCCCN2[C@@H](CO)[C@H](c3ccc(-c4cncnc4)cc3)[C@@H]2C1 | 2.95%
O=C(C1CCCCC1)N1CC2(C1)[C@H](c1ccccc1)[C@@H](CO)N2CCC(F)(F)F | -17.1%
C[C@@H]1CN([C@H](C)CO)C(=O)c2cccc(NC(=O)c3nc4ccccc4s3)c2O[C@H]1CN(C)S(=O)(=O)c1ccc(Cl)cc1 | 66.2% (active)
CCOc1cc(C(=O)N2CCc3cc(OC)c(OC)cc3C2)ccc1OC(F)F | 86.2% (active)
C[C@@H]1CN([C@H](C)CO)C(=O)Cc2cc(NC(=O)CCCN(C)C)ccc2O[C@@H]1CN(C)Cc1ccc(Oc2ccccc2)cc1 | -19.4%
CC(C)NC(=O)N1[C@H](CO)[C@@H]2c3ccccc3N(C(=O)c3ccccc3F)C[C@@H]21 | -9.8%
COC(=O)[C@@]1(Cc2ccc(F)cc2)[C@H]2c3cc(C(=O)N(C)C)n(CCc4c[nH]c5ccc(OC)cc45)c3C[C@H]2CN1C(=O)c1ccccc1 | -3.55%
CC(=O)N1CC[C@@H]2[C@@H](CO)N(C)c3ccc(-c4ccc(C#N)cc4)cc3[C@@H]21 | -6.97%
CC(C)c1cc(C(=O)N/N=C/C(Br)=C/c2ccccc2)n[nH]1 | 74.5% (active)
C[C@@H]1CN([C@H](C)CO)C(=O)c2cccc(NS(=O)(=O)c3ccccc3)c2O[C@@H]1CN(C)Cc1ccc(C(=O)O)cc1 | 14.1%
C/C=C/c1ccc([C@H]2[C@@H](CNC(=O)NC(C)C)N(C(=O)C3CCC3)[C@H]2CO)cc1 | 6.6%
O=C(C[C@@H]1CC[C@H](NS(=O)(=O)c2cccc(F)c2)[C@H](CO)O1)N1CCCCC1 | 2.78%
COCC(=O)Nc1ccc2c(c1)C(=O)N(C)C[C@@H](OC)[C@@H](C)CN(C(=O)c1ccccc1)[C@@H](C)CO2 | -10.2%

SMILES | inhibition
S=c1[nH]nc(-c2cccs2)n1/N=C/c1cn(-c2ccccc2)nc1-c1ccc(Cl)cc1 | 3.55%
C[C@@H]1CCCCO[C@@H](CN(C)Cc2ccc(Cl)c(Cl)c2)[C@H](C)CN([C@@H](C)CO)C(=O)c2cc(NS(C)(=O)=O)ccc2O1 | 6.58%
CN(C)C(=O)c1cccc(-c2ccc([C@H]3[C@H](CO)N4C(=O)CN(C(=O)C5CCCCC5)C[C@@H]34)cc2)c1 | -1.57%
CN1C(=O)c2cc(NC(=O)c3cscn3)ccc2OC[C@@H]2O[C@H](CC(=O)N3CCCCC3)CC[C@H]21 | -16.1%
CSc1nc(-c2ccccc2)nc(C(Cl)Cl)n1 | 99.3% (active)
Cc1noc(C)c1S(=O)(=O)Nc1ccc2c(c1)CC(=O)N([C@@H](C)CO)C[C@@H](C)[C@@H](CN(C)C(=O)Nc1ccc(C(F)(F)F)cc1)O2 | 4.57%
COc1ccc(NC(=O)O[C@H]2[C@H](OC(=O)Nc3ccc4c(c3)OCO4)[C@@H](OC(=O)Nc3ccc4c(c3)OCO4)[C@@H](OC)O[C@@H]2CO)cc1 | 14.1%
C[C@H]1CN([C@@H](C)CO)C(=O)Cc2cc(NC(=O)Nc3ccc4c(c3)OCO4)ccc2O[C@H]1CN(C)Cc1ccc(C(=O)Nc2ccccc2N)cc1 | 37.5%
COc1ccc(CN2C(=O)C(CC(=O)NCc3cccc4ccccc34)CC(C(=O)N3CCOCC3)=C2C)cc1 (stereo unspecified) | -99.8%
N#Cc1c(NC(=O)CCCl)sc2c1CCCCC2 | 60.9% (active)
O=C(CCc1ccc(O)cc1)NN=Cc1cc(Br)ccc1O | 5.02%
Cc1ccc(C(=O)Oc2ccc(C(=S)N3CCOCC3)cc2)cc1 | -7.47%
COC(=O)CSc1nnc(NC(=O)CCc2ccccc2)s1 | -0.955%
Cc1ccc(NC(=O)Cn2nnc(C(=O)NCc3ccco3)c2N)c(C)c1 | 8.75%
CC(C)NC(=O)N(C)C[C@H]1OCCCC[C@H](C)Oc2ccc(NC(=O)Nc3ccc(C(F)(F)F)cc3)cc2C(=O)N([C@H](C)CO)C[C@@H]1C | 93.7% (active)
C[C@@H]1CCCCO[C@H](CN(C)S(C)(=O)=O)[C@@H](C)CN([C@H](C)CO)C(=O)c2cc(NS(=O)(=O)c3ccc(Cl)cc3)ccc2O1 | 7.33%
CO[C@H]1CN(C)C(=O)c2ccc(NC(=O)Nc3c(C)noc3C)cc2OC[C@@H](C)NC[C@H]1C | -5.2%
C[C@@H]1CCCCO[C@@H](CN(C)Cc2ccc(C(=O)O)cc2)[C@H](C)CN([C@@H](C)CO)C(=O)c2cc(NC(=O)Nc3ccc(C(F)(F)F)cc3)ccc2O1 | -16.9%
CCOC(=O)c1c(C)[nH]c2c1-c1ccccc1C(=O)C2=O | 107% (active)
C[C@H]1CN([C@@H](C)CO)C(=O)Cc2cc(NS(=O)(=O)c3cccs3)ccc2O[C@@H]1CN(C)Cc1ccc(Oc2ccccc2)cc1 | -11%
COc1ccc(S(=O)(=O)N(C)C[C@H]2OCCCC[C@@H](C)Oc3ccc(NC(=O)NC(C)C)cc3C(=O)N([C@H](C)CO)C[C@H]2C)cc1 | 17%
CS(=O)(=O)N1CC(=O)N2[C@@H](CO)[C@@H](c3ccc(C#CCC4CCCC4)cc3)[C@@H]2C1 | 0.153%
Cc1ccc2nc(-c3ccc(Br)cc3)cn2c1 | 92.9% (active)
COc1ccc(S(=O)(=O)Nc2ccc3c(c2)C(=O)N([C@@H](C)CO)C[C@H](C)[C@@H](CN(C)S(=O)(=O)c2ccc(C)cc2)OCCCC[C@@H](C)O3)cc1 | 31.9%
O=C(C1CCC1)N1C[C@H]2[C@@H](c3ccccc31)[C@@H](CO)N2C(=O)c1ccccc1F | 5.48%
